Laboratory results as given in PubChem BioAssay (NCATS).
Records with an inconclusive call do not appear. Calls of active or inactive are those of the source. Calls come from the whole dose curve; as a rule, active = well fitted inhibition curve with a large enough effect; inconclusive = small, poorly fitted or top-dose-only effect; inactive = flat fitted curve, though single readings scatter.

molecular target: Voltage-gated inwardly rectifying potassium channel KCNH2 (Homo sapiens) (UniProt Q12809); test: qHTS Assay for Small Molecule Inhibitors of the Human hERG Channel Activity (AID 588834); settings: U2OS BacMam hERG, FluxOR thallium flux fluorescence; series mostly up to 46.1 µM; activity change, negative = inhibition: at the top concentration;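 note: lower thallium flux fluorescence means stronger hERG block; nearly all actives have a fitted effect of over 50% in size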;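 for activity change, negative = inhibition: U2OS cells transduced with hERG by BacMam; top concentration of the series differs between compounds; % is set by controls: 0 for no effect and ±100 for the full control effect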
Outline: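 Cells were infected with hERG-BacMam virus for 4 hrs at room temperature, grown overnight, then seeded at 2000/well. After dye loading and roughly 10 min compound treatment, thallium influx was triggered and fluorescence recorded.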
Potency is the fitted concentration of half-maximal effect.

Voltage-gated inwardly rectifying potassium channel KCNH2 (Homo sapiens), sequence (Q12809 whole entry, looked up): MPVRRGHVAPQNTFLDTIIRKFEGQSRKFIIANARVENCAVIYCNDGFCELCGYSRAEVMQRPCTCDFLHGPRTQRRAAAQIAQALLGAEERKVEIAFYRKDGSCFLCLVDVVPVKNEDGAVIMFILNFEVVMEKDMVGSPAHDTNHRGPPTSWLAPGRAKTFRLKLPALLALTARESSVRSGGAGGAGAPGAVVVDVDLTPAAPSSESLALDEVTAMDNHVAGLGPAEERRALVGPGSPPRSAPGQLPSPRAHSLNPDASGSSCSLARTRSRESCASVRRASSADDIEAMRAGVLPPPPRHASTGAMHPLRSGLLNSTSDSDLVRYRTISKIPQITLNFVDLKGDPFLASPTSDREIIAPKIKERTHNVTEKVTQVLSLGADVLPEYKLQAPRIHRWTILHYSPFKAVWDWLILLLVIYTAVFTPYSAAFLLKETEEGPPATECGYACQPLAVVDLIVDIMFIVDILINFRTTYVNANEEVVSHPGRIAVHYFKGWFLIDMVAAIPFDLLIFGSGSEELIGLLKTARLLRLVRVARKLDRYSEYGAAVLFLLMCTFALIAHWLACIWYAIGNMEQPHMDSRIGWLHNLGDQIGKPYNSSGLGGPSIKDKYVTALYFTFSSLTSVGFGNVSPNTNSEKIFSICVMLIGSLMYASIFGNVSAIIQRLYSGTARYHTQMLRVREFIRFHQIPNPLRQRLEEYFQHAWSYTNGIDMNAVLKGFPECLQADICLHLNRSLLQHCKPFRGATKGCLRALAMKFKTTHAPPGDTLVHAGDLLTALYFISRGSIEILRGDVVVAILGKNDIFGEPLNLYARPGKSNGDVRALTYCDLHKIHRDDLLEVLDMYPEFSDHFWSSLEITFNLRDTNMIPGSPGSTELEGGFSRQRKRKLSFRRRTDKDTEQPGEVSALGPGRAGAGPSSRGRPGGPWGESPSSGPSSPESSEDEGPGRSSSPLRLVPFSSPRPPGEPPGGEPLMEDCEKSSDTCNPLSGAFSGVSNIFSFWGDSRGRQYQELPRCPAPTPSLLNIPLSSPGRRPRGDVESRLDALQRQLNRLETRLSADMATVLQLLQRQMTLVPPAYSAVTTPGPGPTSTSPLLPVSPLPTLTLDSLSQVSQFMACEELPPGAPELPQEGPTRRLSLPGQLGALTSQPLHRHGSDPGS

Compound | activity change, negative = inhibition | Potency
CC(=O)N/N=C/c1ccc([N+](=O)[O-])o1 | -11.1% (inactive) | –
C#C[C@]1(OC(C)=O)CC[C@H]2[C@@H]3CCC4=C[C@@H](OC(C)=O)CC[C@@H]4[C@H]3CC[C@@]21C | -25.6% (inactive) | –
NC(CO)(CO)CO | 19.2% (inactive) | –
CCCCCCCCCCCCCCNCCO | 8.6% (inactive) | –
COCc1c(C(C)C)nc(C(C)C)c(/C=C/[C@@H](O)C[C@@H](O)CC(=O)O)c1-c1ccc(F)cc1 | -1.98% (inactive) | –
COc1cc(-c2ccc(=O)[nH]n2)ccc1OC(F)F | 7.91% (inactive) | –
CCCCC1=NC2(CCCC2)C(=O)N1Cc1ccc(-c2ccccc2-c2nn[nH]n2)cc1 | 2.95% (inactive) | –
CCN(CC)CCOc1ccc(C(O)(Cc2ccc(Cl)cc2)c2ccc(C)cc2)cc1 (stereo not drawn) | – | 3.98 µM (active)
CCOC(=O)n1ccn(C)c1=S | 7.9% [at 20.6 µM] (inactive) | –
C[C@@H]1C[C@H]2[C@@H]3CCC4=CC(=O)C=C[C@]4(C)[C@@]3(F)[C@@H](O)C[C@]2(C)[C@H]1C(=O)CO | -1.81% (inactive) | –
Cc1ncc(CSSCc2cnc(C)c(O)c2CO)c(CO)c1O | 1.69% (inactive) | –
COc1ccc(CN2CCN(C(c3ccc(F)cc3)c3ccc(F)cc3)CC2)c(OC)c1OC | – | 1.12 µM (active)
CC(=O)OCC(=O)NCCCOc1cccc(CN2CCCCC2)c1 | -0.0093% (inactive) | –
CN1CCC(=C2c3ccccc3Sc3ccccc32)CC1 | – | 4.47 µM (active)
O=C(O)CNC(=O)c1ccccc1 | 2.07% (inactive) | –

molecular target: Luciferin 4-monooxygenase (Photinus pyralis) (UniProt P08659); test: Biochemical firefly luciferase enzyme assay for NPC (AID 624030); note: nearly all actives have a fitted effect of over 70% in size;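 for activity change, negative = inhibition: purified P. pyralis luciferase at 10 nM with luciferin and ATP substrate; 0% = DMSO and -100% = full luciferase inhibition by PTC124 control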; settings: purified P. pyralis luciferase, luminescence, 5 min; series mostly up to 58.6 µM; activity change, negative = inhibition: at the top concentration
Outline: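 Direct inhibition of firefly luciferase enzyme (10 nM final, 50 mM Tris Acetate) assessed by luminescence within 5 minutes. Percent activity scaled between DMSO and PTC124 positive control, with concentration-effect curves classified by fit quality and response.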

Luciferin 4-monooxygenase (Photinus pyralis), sequence (P08659 whole entry, looked up): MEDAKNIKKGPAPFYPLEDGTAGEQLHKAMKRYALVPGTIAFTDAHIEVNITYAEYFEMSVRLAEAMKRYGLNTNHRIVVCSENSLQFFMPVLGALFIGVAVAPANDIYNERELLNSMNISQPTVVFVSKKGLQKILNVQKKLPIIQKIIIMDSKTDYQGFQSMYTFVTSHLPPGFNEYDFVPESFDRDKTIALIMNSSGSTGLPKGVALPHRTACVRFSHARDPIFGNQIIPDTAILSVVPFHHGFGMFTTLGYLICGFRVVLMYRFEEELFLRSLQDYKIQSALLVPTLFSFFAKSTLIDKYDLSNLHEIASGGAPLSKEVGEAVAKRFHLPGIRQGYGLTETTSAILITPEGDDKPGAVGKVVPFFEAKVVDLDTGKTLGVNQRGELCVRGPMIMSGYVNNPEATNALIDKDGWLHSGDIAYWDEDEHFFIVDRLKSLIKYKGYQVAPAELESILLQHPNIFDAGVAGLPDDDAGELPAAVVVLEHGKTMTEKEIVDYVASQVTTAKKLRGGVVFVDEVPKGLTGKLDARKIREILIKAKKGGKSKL

Compound | activity change, negative = inhibition | Potency
Cc1ccc(C(=O)C(C)CN2CCCCC2)cc1 (stereo not drawn) | 19.8% (inactive) | –
CC(=O)N/N=C/c1ccc([N+](=O)[O-])o1 | -8.6% (inactive) | –
C#C[C@]1(OC(C)=O)CC[C@H]2[C@@H]3CCC4=C[C@@H](OC(C)=O)CC[C@@H]4[C@H]3CC[C@@]21C | 1.46% (inactive) | –
CCCCCCC[N+](CC)(CC)CCCCc1ccc(Cl)cc1 | 5.37% [at 24.9 µM] (inactive) | –
NC(CO)(CO)CO | 26.6% (inactive) | –
CNCCC(Oc1ccccc1C)c1ccccc1 (stereo not drawn) | -0.0559% (inactive) | –
CC1(C)OC[C@@H](COC(=O)CCc2ccc(OC[C@@H](O)CNCCNC(=O)N3CCOCC3)cc2)O1 | – | inactive
CCCCCCCCCCCCCCNCCO | -4.71% (inactive) | –
COc1cc2c(cc1OC)C(C(C(=O)N(CCc1ccc(OC)c(OC)c1OC)CCc1ccc(OC)c(OC)c1OC)c1ccccc1)=NCC2 (stereo not drawn) | -2.38% (inactive) | –
COCc1c(C(C)C)nc(C(C)C)c(/C=C/[C@@H](O)C[C@@H](O)CC(=O)O)c1-c1ccc(F)cc1 | -10.5% (inactive) | –
CC(C)NC[C@@H](O)COc1cccc2ccccc12 | 4.39% (inactive) | –
COc1cc(-c2ccc(=O)[nH]n2)ccc1OC(F)F | -1.48% (inactive) | –
CCCCC1=NC2(CCCC2)C(=O)N1Cc1ccc(-c2ccccc2-c2nn[nH]n2)cc1 | 0.917% (inactive) | –
Cc1cccc(C)c1NC(=O)CN1CCN(CCCC(c2ccc(F)cc2)c2ccc(F)cc2)CC1 | 3.78% [at 24.9 µM] (inactive) | –
CCN(CC)CCOc1ccc(C(O)(Cc2ccc(Cl)cc2)c2ccc(C)cc2)cc1 (stereo not drawn) | 13.8% (inactive) | –
COC(=O)[C@H]1[C@H]2C[C@H]3c4[nH]c5ccccc5c4CCN3C[C@H]2CC[C@@H]1O | 0.881% (inactive) | –
CCOC(=O)n1ccn(C)c1=S | -0.0451% [at 24.9 µM] (inactive) | –
Cc1ccc(Nc2c(F)cccc2Cl)c(CC(=O)O)c1 | -15.5% (inactive) | –
C[C@@H]1C[C@H]2[C@@H]3CCC4=CC(=O)C=C[C@]4(C)[C@@]3(F)[C@@H](O)C[C@]2(C)[C@H]1C(=O)CO | 22.5% (inactive) | –

Compound | activity change, negative = inhibition | Potency
CC(C)COC(=O)OCN1C(=O)CN(CCN2CC(=O)N(COC(=O)OCC(C)C)C(=O)C2)CC1=O | 2.7% (inactive) | –
CCN(CCCc1ccccc1)CCCc1ccccc1 | -7.84% [at 24.9 µM] (inactive) | –
Cc1ncc(CSSCc2cnc(C)c(O)c2CO)c(CO)c1O | -5.23% (inactive) | –
Clc1ccc2c(c1)CCc1cccnc1C2=C1CCNCC1 | 7.86% (inactive) | –
COc1ccc(CN2CCN(C(c3ccc(F)cc3)c3ccc(F)cc3)CC2)c(OC)c1OC | 8.16% (inactive) | –
COc1ccc(C2C(=O)c3ccccc3C2=O)cc1 | -1.85% (inactive) | –
CC(=O)OCC(=O)NCCCOc1cccc(CN2CCCCC2)c1 | -3.29% (inactive) | –
CN1CCC(=C2c3ccccc3Sc3ccccc32)CC1 | 10.4% (inactive) | –
COc1cc(NS(C)(=O)=O)ccc1Nc1c2ccccc2nc2ccccc12 | – | 14.4 µM (active)
CCCOC(C(=O)OC1CCN(C)CC1)(c1ccccc1)c1ccccc1 | 10.1% (inactive) | –
CCCN1CCCC[C@H]1C(=O)Nc1c(C)cccc1C | -0.718% (inactive) | –
COc1cccc(CCc2ccccc2OCC(CN(C)C)OC(=O)CCC(=O)O)c1 (stereo not drawn) | 5.08% (inactive) | –
CO/N=C1\CN(c2nc3c(cc2F)c(=O)c(C(=O)O)cn3C2CC2)CC1CN (stereo not drawn) | 9.41% (inactive) | –
O=C(O)CNC(=O)c1ccccc1 | -2.36% (inactive) | –
CCOc1ccc(Cc2nccc3cc(OCC)c(OCC)cc23)cc1OCC | -0.365% [at 24.9 µM] (inactive) | –
O=S1(=O)c2cccc3cccc(c23)N1CCCN1CCN(c2ccc(F)cc2)CC1 | 1.93% (inactive) | –
COC(=O)CCc1ccc(OCC(O)CNC(C)C)cc1 (stereo not drawn) | 1.37% (inactive) | –
CCCCCCCCCCCCCCCC[N+](C)(C)CC | 6% (inactive) | –
